Source: the supplement of paper PMC12067926

Key:
Test in all cases: relative growth (AUC of 72 h growth curve relative to DMSO control, dAUC) (ratio); higher = more growth (less inhibition), active = hit call of the paper
Details in all cases: 20 µM;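 active = growth AUC significantly below the DMSO wells by Dunnett test; inactive = the rest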
[1] = tested on: Prolinoborus 1 (Prolinoborus fasciculus)
Outline: (§1)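 Growth was followed as A600, read hourly for 72 h on a plate reader after brief shaking. Isolates from Icelandic stream sediments and Silwood Park soil, and whole sediment communities, were first grown to carrying capacity in Luria–Bertani medium and then diluted 1:100 into 96-well plates with each chemical at 20 µM (1% DMSO). Relative growth (dAUC) is the spline-integrated area under the curve scaled to the mean of the DMSO controls, and the values are averages of three biological replicates.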

[2] = tested on: Pseudomonas 1 (Pseudomonas baetica)
Outline: as §1

[3] = tested on: Pseudomonas 2 (Pseudomonas vancouverensis)
Outline: as §1

[4] = tested on: Pseudomonas 3 (Pseudomonas mandelii)
Outline: as §1

[5] = tested on: Pseudomonas 4 (Pseudomonas peli)
Outline: as §1

[6] = tested on: Pseudomonas 5 (Pseudomonas baetica)
Outline: as §1

[7] = tested on: Pseudomonas 6 (Pseudomonas sp.)
Outline: as §1

[8] = tested on: Rhizobium 1 (Rhizobium herbae)
Outline: as §1

[9] = tested on: Serratia 1 (Serratia sp. 2015-2462-01)
Outline: as §1

[10] = tested on: Sphingomonas 2 (Sphingomonas sp.)
Outline: as §1

| SMILES | relative growth [1] | relative growth [2] | relative growth [3] | relative growth [4] | relative growth [5] | relative growth [6] | relative growth [7] | relative growth [8] | relative growth [9] | relative growth [10] |
| --- | --- | --- | --- | --- | --- | --- | --- | --- | --- | --- |
| Oc1ccccc1-c1ccccc1 | 0.977 (inactive) | 1.03 (inactive) | 0.98 (inactive) | 1.01 (inactive) | 0.935 (inactive) | 1.05 (inactive) | 1.14 (inactive) | 0.989 (inactive) | 0.959 (inactive) | 0.969 (inactive) |
| O=C1c2ccccc2C(=O)N1SC(Cl)(Cl)Cl | 1.04 (inactive) | 1.05 (inactive) | 0.992 (inactive) | 1.01 (inactive) | 1.01 (inactive) | 1.06 (inactive) | 1.16 (inactive) | 1.01 (inactive) | 0.947 (inactive) | 0.999 (inactive) |
| CNC(=O)c1cc(C#N)cc(C)c1NC(=O)c1cc(Br)nn1-c1ncccc1Cl | 0.944 (inactive) | 0.962 (inactive) | 0.986 (inactive) | 1.01 (inactive) | 0.976 (inactive) | 1.06 (inactive) | 1.06 (inactive) | 0.961 (inactive) | 0.982 (inactive) | 1.05 (inactive) |
| CNC(=O)ON=C(C)SC | 0.938 (inactive) | 0.876 (inactive) | 0.956 (inactive) | 0.999 (inactive) | 0.946 (inactive) | 1.02 (inactive) | 0.936 (inactive) | 1.06 (inactive) | 0.936 (inactive) | 0.978 (inactive) |
| CS(=O)(=O)c1ccc(C(=O)C2C(=O)CCCC2=O)c([N+](=O)[O-])c1 | 0.983 (inactive) | 1.06 (inactive) | 1.02 (inactive) | 1.03 (inactive) | 1.05 (inactive) | 0.998 (inactive) | 0.96 (inactive) | 1.15 (inactive) | 1 (inactive) | 1.1 (inactive) |
| Nc1c(Cl)c(F)nc(OCC(=O)O)c1Cl | 1 (inactive) | 0.977 (inactive) | 1 (inactive) | 0.978 (inactive) | 1.04 (inactive) | 0.947 (inactive) | 0.889 (inactive) | 0.958 (inactive) | 0.996 (inactive) | 1.11 (inactive) |
| CC1=NNC(=O)N(/N=C/c2cccnc2)C1 | 1.05 (inactive) | 0.636 (inactive) | 1.03 (inactive) | 0.986 (inactive) | 0.986 (inactive) | 0.971 (inactive) | 0.931 (inactive) | 1.03 (inactive) | 0.937 (inactive) | 1.03 (inactive) |
| CCCN(CCOc1c(Cl)cc(Cl)cc1Cl)C(=O)n1ccnc1 | 0.93 (inactive) | 1.07 (inactive) | 0.984 (inactive) | 1.02 (inactive) | 0.964 (inactive) | 0.997 (inactive) | 1.03 (inactive) | 0.949 (inactive) | 0.985 (inactive) | 0.993 (inactive) |
| Cc1cc(C(F)(C(F)(F)F)C(F)(F)F)ccc1NC(=O)c1cccc(I)c1C(=O)NC(C)(C)CS(C)(=O)=O | 0.933 (inactive) | 0.728 (inactive) | 0.842 (active) | 0.883 (inactive) | 1.13 (inactive) | 0.92 (inactive) | 0.776 (inactive) | 0.937 (inactive) | 1.19 | 0.654 (active) |
| COP(N)(=O)SC (stereo not given) | 0.972 (inactive) | 1.04 (inactive) | 0.982 (inactive) | 1.06 (inactive) | 0.995 (inactive) | 1.1 (inactive) | 1.06 (inactive) | 0.973 (inactive) | 0.965 (inactive) | 0.675 (inactive) |
| CC[C@H]1CCC[C@H](O[C@H]2CC[C@H](N(C)C)[C@@H](C)O2)[C@@H](C)C(=O)C2=C[C@@H]3[C@@H](C=C(C)[C@@H]4C[C@@H](O[C@@H]5O[C@@H](C)[C@H](OC)[C@@H](OC)[C@H]5OC)C[C@@H]34)[C@@H]2CC(=O)O1.CC[C@H]1CCC[C@H](O[C@H]2CC[C@H](N(C)C)[C@@H](C)O2)[C@@H](C)C(=O)C2=C[C@H]3[C@@H]4C[C@H](O[C@@H]5O[C@@H](C)[C@H](OC)[C@@H](OC)[C@H]5OC)C[C@H]4C=C[C@H]3C2CC(=O)O1 | 0.832 (inactive) | 1.14 (inactive) | 0.981 (inactive) | 1.04 (inactive) | 1.05 (inactive) | 1.06 (inactive) | 1.01 (inactive) | 0.89 (inactive) | 1.1 (inactive) | 1 (inactive) |
| CC1(C)CON(Cc2ccccc2Cl)C1=O | 0.954 (inactive) | 1.01 (inactive) | 0.981 (inactive) | 1.06 (inactive) | 0.975 (inactive) | 1.06 (inactive) | 1.13 (inactive) | 0.983 (inactive) | 0.94 (inactive) | 1.15 (inactive) |
| C/C(=N\C#N)N(C)Cc1ccc(Cl)nc1 | 0.963 (inactive) | 0.967 (inactive) | 1 (inactive) | 0.987 (inactive) | 0.991 (inactive) | 1.03 (inactive) | 0.981 (inactive) | 1.11 (inactive) | 0.976 (inactive) | 1.03 (inactive) |
| CCOCn1c(-c2ccc(Cl)cc2)c(C#N)c(Br)c1C(F)(F)F | 1.01 (inactive) | 1.05 (inactive) | 1 (inactive) | 1.04 (inactive) | 1.02 (inactive) | 0.998 (inactive) | 1.11 (inactive) | 1.07 (inactive) | 1.01 (inactive) | 0.848 (inactive) |
| CO/C=C(/C(=O)OC)c1ccccc1Oc1cc(Oc2ccccc2C#N)ncn1 | 0.973 (inactive) | 1.07 (inactive) | 1.02 (inactive) | 1.06 (inactive) | 1.03 (inactive) | 1.03 (inactive) | 1.08 (inactive) | 0.967 (inactive) | 0.967 (inactive) | 1.09 (inactive) |
| CCOC(=O)CC(SP(=S)(OC)OC)C(=O)OCC (stereo not given) | 1.01 (inactive) | 1.03 (inactive) | 1.05 (inactive) | 1.05 (inactive) | 1.04 (inactive) | 0.994 (inactive) | 1.09 (inactive) | 0.984 (inactive) | 1.01 (inactive) | 1.15 (inactive) |
| CC(C)(C)[C@@H](O)[C@H](Oc1ccc(Cl)cc1)n1cncn1 | 1.02 (inactive) | 0.598 (active) | 0.991 (inactive) | 0.991 (inactive) | 0.989 (inactive) | 0.963 (inactive) | 0.953 (inactive) | 1.05 (inactive) | 1.02 (inactive) | 1.08 (inactive) |
| CC1(C)[C@H](C(=O)O[C@H](C#N)c2cccc(Oc3ccccc3)c2)[C@@H]1C=C(Br)Br | 1.01 (inactive) | 1.04 (inactive) | 1.03 (inactive) | 1.03 (inactive) | 1.01 (inactive) | 1.06 (inactive) | 1.14 (inactive) | 1.23 (inactive) | 1 (inactive) | 1.12 (inactive) |
| COP(=S)(OC)Oc1ccc(SC)c(C)c1 | 0.975 (inactive) | 0.988 (inactive) | 0.973 (inactive) | 1.01 (inactive) | 0.957 (inactive) | 1.01 (inactive) | 1.01 (inactive) | 0.937 (inactive) | 0.998 (inactive) | 0.974 (inactive) |
| CN1COCN(Cc2cnc(Cl)s2)/C1=N\[N+](=O)[O-] | 0.974 (inactive) | 0.927 (inactive) | 1.03 (inactive) | 1.05 (inactive) | 0.996 (inactive) | 1.04 (inactive) | 1.1 (inactive) | 1.01 (inactive) | 0.99 (inactive) | 1.05 (inactive) |
| CS(=O)(=O)NC(=O)c1cc(Oc2ccc(C(F)(F)F)cc2Cl)ccc1[N+](=O)[O-] | 1.01 (inactive) | 1.01 (inactive) | 1 (inactive) | 1 (inactive) | 0.996 (inactive) | 1.04 (inactive) | 1.07 (inactive) | 0.917 (inactive) | 1.02 (inactive) | 1.02 (inactive) |
| COc1cc(OC)nc(NC(=O)NS(=O)(=O)c2ncccc2C(=O)N(C)C)n1 | 0.999 (inactive) | 0.988 (inactive) | 1 (inactive) | 1.01 (inactive) | 0.993 (inactive) | 0.996 (inactive) | 0.943 (inactive) | 0.992 (inactive) | 1 (inactive) | 1 (inactive) |
| CNC(=O)Oc1cccc2ccccc12 | 1 (inactive) | 0.973 (inactive) | 1.04 (inactive) | 0.996 (inactive) | 1.01 (inactive) | 1.04 (inactive) | 1.12 (inactive) | 0.906 (inactive) | 0.932 (inactive) | 0.986 (inactive) |
| CC[C@H](C)C1O[C@]2(C=C[C@@H]1C)C[C@@H]1C[C@@H](C/C=C(\C)[C@@H](O[C@H]3C[C@H](OC)[C@@H](O[C@H]4C[C@H](OC)[C@H](NC)[C@H](C)O4)[C@H](C)O3)[C@@H](C)/C=C/C=C3\CO[C@@H]4[C@H](O)C(C)=C[C@@H](C(=O)O1)[C@]34O)O2 (stereo not given in full) | 0.605 (active) | 0.957 (inactive) | 0.971 (inactive) | 1.08 (inactive) | 0.98 (inactive) | 1.16 | 1.19 (inactive) | 0.8 (inactive) | 1.16 | 0.373 (active) |
| Cc1ccc(/N=C/N(C)/C=N/c2ccc(C)cc2C)c(C)c1 | 0.978 (inactive) | 1.05 (inactive) | 0.973 (inactive) | 1.1 (inactive) | 0.967 (inactive) | 1.01 (inactive) | 1.11 (inactive) | 1.06 (inactive) | 0.946 (inactive) | 1.04 (inactive) |
| COP(=S)(OC)SCN1C(=O)c2ccccc2C1=O | 1.08 (inactive) | 0.986 (inactive) | 0.981 (inactive) | 0.971 (inactive) | 0.962 (inactive) | 1.03 (inactive) | 1.12 (inactive) | 0.943 (inactive) | 0.972 (inactive) | 1.01 (inactive) |
| CCOc1ccc(C(C)(C)COCc2cccc(Oc3ccccc3)c2)cc1 | 0.909 (inactive) | 1.14 (inactive) | 0.998 (inactive) | 1.02 (inactive) | 0.914 (inactive) | 0.991 (inactive) | 1.02 (inactive) | 0.851 (inactive) | 0.956 (inactive) | 0.967 (inactive) |
